Experimental data reported in PubChem BioAssay (Tox21).
Inconclusive results are not listed. Entries that show only a call come without a potency. Activity calls are given as the source filed them. The call rests on the fitted dose curve; in most records, active means well fitted inhibition curve with a large enough effect in the repeat runs; inconclusive means weak or mixed curves; inactive means no such curve, though single readings can be large or run the other way.
Potency means the concentration at half of the fitted maximal effect.

Assay: qHTS assay to identify small molecule antagonists of the thyroid receptor (TR) signaling pathway (AID 743065); further: nearly all actives have a fitted effect of over 55% in size
Details: GH3.TRE-Luc, T3-stimulated luciferase inhibition, 23.5 h; series mostly up to 70.3 µM
From the text: U.S. Tox21 Program National Center for Advancing Translational Sciences [NCATS] NIH Chemical Genomics Center [NCGC] U.S. Environmental Protection Agency [EPA] National Institutes of Environmental Health Sciences [NIEHS] National Toxicology Program [NTP] U.S. Food and Drug Administration [FDA] Tox21 Assay Overview: Thyroid receptor (TR), a nuclear hormone receptor, plays an important role in development, proliferation, differentiation, metabolism, brain function, and cardiovascular system. […] To profile the Tox21 10K compound library in TR signaling, a cell-based GH3-TRE-Luc assay (GH3.TRE-Luc cell line, developed by the laboratory of Dr. Albertinka J. Murk, Wageningen University) was used to measure the inhibition of TR. GH3 (rat pituitary tumor) cells stably expressing a TR activity sensor consisting of two TR response elements and a luciferase reporter gene.
Tox21 Assay Protocol Summary: GH3.TRE-Luc cells were dispensed at 1500 cells/4 uL/well into 1536-well white solid bottom plates using a Multidrop Combi dispenser (Thermo Fisher Scientific Inc., Waltham, MA). After the assay plates were incubated at 37 C for 4 hours, 23 nL of library compound or DMSO controls was transferred to the assay plates by a pintool station (Kalypsys, San Diego, CA), followed by addition of 1 ul of T3 (1 nM, final concentration in the wells) to stimulate TR transactivation. The assay plates were incubated at 37 C for 23.5 h, and then 1 uL of CellTiter-Fluor reagent (Promega, Madision, WI) of measuring cytotoxicity was added to each well using a Bioraptr Flying Reagent Dispenser (FRD) workstation (Beckman Coulter, Indianapolis, IN, USA). The plates were incubated at 37 C and 5% CO2 for additional 30 min, and fluorescence intensity was measured by a ViewLux plate reader (PerkinElmer, Shelton, CT). For measuring luciferase reporter gene activity, 4 uL of ONE-Glo Luciferase Assay reagent (Promega) was added to each well using a Bioraptr FRD (Beckman Coulter), followed by 30 min incubation at room temperature. The luminescence intensity of plates was recorded by a ViewLux plate reader (PerkinElmer, Shelton, CT).
In the case of CC/C=C\CCOC(=O)CCCCC, the Potency is reported as “inactive”. In the case of C=CCCCCCCCCO, the Potency is reported as “inactive”. For CCOc1ccc2nc(N)sc2c1, the Potency was “inactive”. For COc1ccc(S(=O)(=O)Nc2nnc(CC(C)C)s2)cc1, the Potency was “inactive”. With N#Cc1ccc(C(c2ccc(C#N)cc2)n2cncn2)cc1 the Potency was “inactive”. In the case of OCCN1CCN(CCO)CC1, the Potency is reported as “inactive”. For C=C(C)C(=O)OCCOP(=O)(O)O, the Potency was “inactive”. In the case of CCN[C@H]1CN(CCCOC)S(=O)(=O)c2sc(S(N)(=O)=O)cc21, the Potency is reported as “inactive”. In the case of CCCCCOc1ccc(C2SC(=O)NC2=O)cc1OCC (stereo not given), the Potency is reported as 2.37 µM (active). With CN1CCN(C2=Nc3cc(F)ccc3Cc3ccccc32)CC1 the Potency was 13.3 µM (active). For CC1=CC(=O)CC(C)(C)C1=O, the Potency was “inactive”. In the case of CC(C)OC(C)C, the Potency is reported as “inactive”. With CN1CCN(c2c(F)cc3c(=O)c(C(=O)O)cn(CCF)c3c2F)CC1 the Potency was “inactive”. With C=CC(C)(O)CC/C=C(\C)CCC=C(C)C (stereo not given) the Potency was “inactive”. With CCN1CC(CCN2CCOCC2)C(c2ccccc2)(c2ccccc2)C1=O (stereo not given) the Potency was “inactive”. In the case of CC1(C)C(=O)N(Cl)C(=O)N1Br, the Potency is reported as “inactive”. In the case of CCC(=O)Nc1ccc(O)cc1, the Potency is reported as “inactive”. For CC[C@H]1CC[C@H](NCc2cc3c(cc2OC)[C@H]2C[C@H]2C(=O)N3C)[C@H](c2ccccc2)N1, the Potency was 19.3 µM (active). For COC(=O)c1ccc(OC)cc1, the Potency was “inactive”. In the case of c1ccc(CN(CC2=NCCN2)c2ccccc2)cc1, the Potency is reported as 23.7 µM (active). For CN1[C@@H]2CC[C@H]1CC(OC(=O)c1c[nH]c3ccccc13)C2 (stereo not given in full), the Potency was 26.6 µM (active). With O=C(O)[C@@H]1CSCN1 the Potency was “inactive”. In the case of CCNCCO, the Potency is reported as “inactive”. In the case of O=S(=O)(O)C(F)(F)F, the Potency is reported as “inactive”. With O=CCCc1ccccc1 the Potency was “inactive”. With C[C@]12C(=O)OC(=O)[C@H]1[C@H]1C=C[C@@H]2C1 the Potency was “inactive”. With CC(=O)Nc1ccc(C)c(Cl)c1 the Potency was “inactive”. For C=Cc1ccccc1, the Potency was “inactive”. In the case of CCOC(=O)C(Br)c1ccccc1 (stereo not given), the Potency is reported as “inactive”. With CC1=NN(c2cc(Cl)c(S(=O)(=O)O)cc2Cl)C(=O)C1N=Nc1ccc(S(=O)(=O)O)cc1 (stereo not given) the Potency was “inactive”. For Cc1c(-c2ccccc2)oc2c(C(=O)OCCN3CCCCC3)cccc2c1=O, the Potency was “inactive”. For CC1=C2[C@H](/C=C(\C)C(=O)O)CC[C@@H](C)[C@H]2CC1, the Potency was “inactive”. For CCN(CC)CCNC(=O)COc1ccc(Cl)cc1, the Potency was “inactive”. With O=C(O)[C@@H](O)[C@H](O)[C@H](O)[C@@H](O)C(=O)O the Potency was “inactive”. With CCCNC(C)C(=O)Nc1c(C)csc1C(=O)OC (stereo not given) the Potency was “inactive”. For CC(C)=CCCC(C)CCOC=O (stereo not given), the Potency was “inactive”. In the case of COC(=O)N[C@H](C(=O)N[C@@H](Cc1ccccc1)[C@@H](O)CN(Cc1ccc(-c2ccccn2)cc1)NC(=O)[C@@H](NC(=O)OC)C(C)(C)C)C(C)(C)C, the Potency is reported as 26.6 µM (active). With CCC(=O)c1ccc2c(c1)N(CCCN(C)C)c1ccccc1S2 the Potency was 7.5 µM (active). In the case of O=Cc1ccc(F)c(Br)c1, the Potency is reported as “inactive”. For COC(C)CCO (stereo not given), the Potency was “inactive”.
